Experimental data as given in ChEMBL document CHEMBL3988442, “University of Dundee, Small-Polar-MMV Screening Library” (2021).
The whole screen tested about 48,000 compounds, of which about 13,000 (27%) showed an effect of 50% or more. This is one part of the list.

Each molecule was assayed on Wolbachia pipientis (assay: Anti-Wolbachia Cell-Based Screen). Conditions: 5 µM.
Type: functional
Set-up: scale not given: in the data most compounds retested in dose-response had high values

Compound | Percent Effect
OC[C@@H]1CCCN1c1ccc(-c2nc(COc3ccccc3)no2)cn1 | -5.727%
CC(C)(C)OCC1CN(Cc2cccs2)S(=O)(=O)c2cnccc2O1 (configuration not stated) | 118.6%
CCc1cnc(N2CC[C@@H]3CN(CCC(C)C)S(=O)(=O)[C@@H]3CC2)nc1.O=C(O)C(F)(F)F | -2.106%
Cn1cc(Cl)cc1C(=O)N1CCN(Cc2ccsc2)CC1 | -5.701%
CCN1CCN(C2CCN(Cc3nnc(C(C)C)o3)CC2)C1=O | 147.9%
CC(C)c1cc(C(=O)N2CCN(Cc3ccc(C#N)cc3)CC2)n[nH]1 | 1.28%
Cn1cc(-c2cccc(CNC(=O)N3CCC[C@@H]3CO)c2)cn1 | -23.52%
O=C(Cn1cc(-c2ccccc2)ncc1=O)Nc1ccncc1 | 8.409%
Cc1cc(C)nc(CN2CCOC(c3ccc(Cl)cc3)C2)n1 (configuration not stated) | -0.4936%
O=C(CNc1ccc(OC2CCOC2)cc1)NCc1ccco1 (configuration not stated) | 104.1%
CN(C)C(CNc1c(NCc2ccco2)c(=O)c1=O)c1ccccc1 (configuration not stated) | 131.6%
CCC(CC)NCC(c1ccccn1)N1CCOCC1 (configuration not stated) | 8.316%
O=C(c1ccc(O)cc1)N1CCN(C(=O)c2ccc3c(c2)COC3)CC1 | -5.572%
COCC1CN(C(=O)Nc2ccc(Cl)cc2Cl)CCO1 (configuration not stated) | -1.722%
CC(C)(C)CC(=O)Nc1ncn(CC(=O)NCc2ccccc2)n1 | 0.2654%
CC(C)c1ccc(CS(=O)(=O)Cc2nc(N)nc(N(C)C)n2)cc1 | -6.914%
Cc1cc(C)c(CNC(=O)NCCc2cccnc2)c(=O)[nH]1 | -5.274%
Cc1nc(CNC(=O)NCCc2ccc(N(C)C)cc2)cs1 | 2.73%
Cn1cnnc1-c1cncc(NCc2ccccc2Br)c1 | 9.077%
Nc1nc2c(c(NC(=O)Nc3ccc(Cl)c(Cl)c3)n1)CCCC2 | 4.347%
CC(=O)Nc1cc(-c2cccc(F)c2F)n[nH]1 | 88.91%
COc1ccncc1NCc1cscn1 | 0.2861%
CCc1cc(CN(C)C(=O)CN2CC3(CCNCC3)OC2=O)on1 | 3.162%

Compound | Percent Effect
O=C(NCCn1ccnc1)c1cccc(F)c1 | 6.195%
CSC(C)C(=O)NCCC(=O)N1CCN(c2ccccn2)CC1 (configuration not stated) | 112.5%
CC(C)(O)C1CCCN(C(=O)Nc2nc(-c3ccccc3)ns2)C1 (configuration not stated) | -3.959%
CCC(NC(=O)Nc1ccc(OC)c(C)c1)c1noc(C)n1 (configuration not stated) | -4.029%
O=C1OCCN1CCN1CCCN(Cc2ccccc2F)CC1 | 0.37%
O=C1CCC(C(=O)NCCOc2ccccc2-c2ccccc2)CN1 (configuration not stated) | 30.95%
COc1cc(NC(=O)N(C)C(C2CC2)C2CC2)ncn1 | -1.888%
CN1CC2(CCN(CC3CC3)CC2)COc2ccccc2S1(=O)=O.O=C(O)C(F)(F)F | 105.1%
COc1ccc(-c2n[nH]cc2CN(C)Cc2nnc(C)o2)c(F)c1 | 5.542%
N#Cc1cc2c(=O)n(CC(O)C(F)(F)F)ccc2[nH]c1=O (configuration not stated) | -28.05%
OCCN1CCN(Cc2cc(Cl)cc3cccnc23)CC1 | 0.645%
Cn1ccc(C(=O)N2CCC(Cc3cccc4ncccc34)CC2)n1 | 112%
COCCCC(=O)NS(=O)(=O)c1ccc2c(c1)OCCCO2 | -8.462%
Cc1cccc(-n2cnc(Cl)c2CO)c1 | 116.1%
Cc1cnn(CCNCCCOc2ccccc2)c1 | 2.655%
C[C@H]1CCCCN1CCCNc1nccc(-c2c[nH][nH]c2=O)n1 | 112%
CN(C)CCN1CC(C(=O)N2CCC(c3cc(=O)[nH]cn3)CC2)CC1=O (configuration not stated) | 11.42%
Cc1nc(C)n(C2CCCN(C(=O)c3ccccc3C)C2)n1 (configuration not stated) | 3.222%
Cc1cn2c(n1)CCC(NS(=O)(=O)c1ccc(C)s1)C2 (configuration not stated) | -1.096%
O=C(Cc1csc(-c2ccccc2F)n1)NCc1cccc(C(=O)O)c1 | 94.98%
CCn1cnnc1C1CCN(C(=O)c2cnn(C(C)(C)C)c2)CC1 | 107%
Cc1nn(C(C)(C)C)c(=O)n1CC(=O)NC(C)(C)C | -3.979%
CCN(CCn1cccn1)Cc1nc(-c2ccoc2)oc1C | -32.03%

Compound | Percent Effect
CCn1cnnc1CNC(=O)N(C)Cc1ccccc1OC | -13.71%
CN(C)C(=O)[C@]12CCCN(CC3CC3)C[C@H]1CN(c1ccccn1)C2.O=C(O)C(F)(F)F.O=C(O)C(F)(F)F | 89.5%
COc1cc2nc3n(c(=O)c2cc1OC)CCN(C(=O)C1CCC1)CC3 | 115.6%
CC(C)C1=NOC(c2nc(-c3cccc(Cl)c3)no2)C1 (configuration not stated) | -9.721%
CCc1nc2n(n1)CC(NCc1cc(OC)c3c(c1)OCCO3)CC2 (configuration not stated) | 96.75%
N#Cc1c(Cl)nsc1NCc1ccc(N2CCC(CO)CC2)cc1 | -1.187%
Cc1n[nH]c2ncc(CNC3CCCN(c4ncccn4)C3)cc12.Cl (configuration not stated) | -16.46%
c1ccc(OCCN2CCC(c3cnccn3)CC2)cc1 | 90.65%
CC(C)n1c(=O)c2ccccc2n(CCCN(C)C)c1=O.Cl | 74.16%
CC(=O)N1CC(c2ncn(C(C)C)n2)c2cc(C(=O)NC3CC3)ccc21 (configuration not stated) | -21.86%
O=C1CCC(C(=O)N2CCOC(Cc3cccc4ccccc34)C2)=NN1 (configuration not stated) | -9.724%
O=C(Nc1ccc(N2CCCC2)nc1)N1CCc2sccc2C1 | 6.616%
CC(C)c1nsc(N2CCn3c(nnc3C(F)(F)F)C2)n1 | -8.607%
CN1CCOC[C@H]1c1nc(-c2cccnc2)c[nH]1 | -3.029%
CCc1nnsc1C(=O)N1CCN(CC(O)C(C)(C)C)CC1 (configuration not stated) | 3.041%
CNS(=O)(=O)CC1CCCN1C(=O)c1ccc2cc[nH]c2c1 (configuration not stated) | -9.261%
COCCNC(=O)[C@H]1C[C@@H]2CCN(c3ncccn3)C[C@@H]2O1 | 107.5%
Cc1ccccc1C(C#N)NC(=O)CCCOc1cccnc1 (configuration not stated) | 81.76%
O=C(NCCc1nnc2n1CCC2)N(Cc1ccco1)C1CCCC1 | -12.78%
Cc1nn(C)c(C)c1CCC(=O)N1CCc2sccc2C1 | 7.197%
O=C(C1CCOCC1)N1C[C@@H]2CN(Cc3ccsc3)CCO[C@@H]2C1.O=C(O)C(F)(F)F | 4.767%
O=C(NCCN1CCCC1)c1cc2c(s1)CCN2C(=O)c1ccccc1 | 91.37%
CCOCC(=O)N1CC(=O)Nc2cc(Br)ccc21 | -5.264%

Compound | Percent Effect
CCCN1CCC(c2nc3ccc(NCc4ccccc4)cn3n2)CC1.O=C(O)C(F)(F)F.O=C(O)C(F)(F)F | -22.92%
FC1(F)CCN(Cc2cccnc2)CC12CCN(c1ccccc1)C2.O=C(O)C(F)(F)F.O=C(O)C(F)(F)F.O=C(O)C(F)(F)F (configuration not stated) | 93.27%
Cc1cc(C)n(CC2(CNC(=O)C(c3ccccc3C)N(C)C)CC2)n1 (configuration not stated) | -3.627%
CCc1ncc(C(=O)N2CCN(c3cnn(C)c(=O)c3)CC2)cn1 | -4.796%
O=c1n(CC2CCCO2)nc(CC2CCNCC2)n1-c1ccccc1 (configuration not stated) | -2.06%
CCN(CC)c1ccc(C(=O)N2C[C@@H]3CC[C@H](C2)N(CCOC)C3)cc1 | 14.63%
COc1ccc(NC(=O)NCC(O)c2ccc(F)cc2F)c(OC)c1 (configuration not stated) | 9.274%
CC(C)c1ncncc1C(=O)N1CCN(Cc2cccnc2)CC1 | 115.2%
CN(Cc1ccco1)C[C@H]1OC[C@@H]2CCN(Cc3cccs3)C[C@@H]21.O=C(O)C(F)(F)F.O=C(O)C(F)(F)F | -12.79%
Cc1nn(C)c(C)c1CCC(=O)N1CCN(CCn2cncn2)CC1 | 2.467%
CC(=O)Nc1nc(C(=O)N2CCCC(n3ccnc3)C2)cs1 (configuration not stated) | -0.04658%
CCN(C(=O)CN1CCCC1c1ccc(F)cc1)c1ccccc1C (configuration not stated) | -2.599%
Cc1ccsc1CNC(=O)NC(C)c1ccc2c(c1)CCC(=O)N2 (configuration not stated) | 96.96%
Cc1ncc2c(n1)CN(CC1CCCCO1)CC2 (configuration not stated) | 1.379%
COc1cccc2c1CCN(C(=O)NCCc1nccn1C)C2 | 2.215%
Cc1nn(C)c(Oc2cccc(F)c2)c1NC(=O)C1CCCO1 (configuration not stated) | 1.382%
COc1ccc(OCc2nc3cc4c(cc3c(=O)o2)OCCCO4)cc1 | -25.33%
c1ccc(-c2nc3c(c(NCCn4cccc4)n2)CCNCC3)nc1 | -2.581%
Cc1n[nH]c(=O)c2c(NC(=O)CN3CCC(C)CC3)oc(C)c12 | 8.431%
Cc1nc(CN(C)C2CCN(Cc3nnc(C4CC4)o3)C2)no1 (configuration not stated) | 115.8%
CCCc1nc(CN2CCOC(Cn3cncn3)C2)no1 (configuration not stated) | 3.436%
COC1CCCN(C(=O)Nc2nc(C)n(C)n2)C1 (configuration not stated) | -6.454%
CC(c1ccco1)N(C(=O)c1cccc(C#N)c1)C1CC1 (configuration not stated) | -7.767%
